# Experimental data as given in the supplement of paper PMC6555819.
# Columns and labels:
# Assay in all cases: PBM binding z-score (relative to random genomic background probes); higher = stronger binding; sequences stand for … in GC…GCGATTGACAGCGTAGAATGAAGG
# [1] = tested on: PPARg:RXRa DBDmut IVT, anti-RXR (DBD mutation: RXRa K156A/R161A, NR concentration 270 nM, RXRa partner concentration 90 nM)
# Outline: (§1)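 Probes were double-stranded and carried 34-nt variable regions with direct-repeat seeds, single-nucleotide variants, half-site ablations and random human genomic background sequences, printed on custom Agilent 4×180K protein-binding microarrays. Arrays were incubated 1 h with ligand-free nuclear receptor dimers in PBS pH 7.4, 2% milk, 0.02% Triton X-100, 1 mM DTT, 0.2 mg/mL BSA and 0.4 mg/ml salmon testes DNA. Antibodies against each partner (one per run) detected binding, and scanned fluorescence was regression-normalized. Binding z-scores use the random background probes as reference.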
# [2] = tested on: PPARg:RXRa IVT, anti-PPARg (NR concentration 270 nM, RXRa partner concentration 90 nM)
# Outline: as §1
# [3] = tested on: PPARg DBDmut:RXRa IVT, anti-PPARg (DBD mutation: PPARg1 K132A/R137A, NR concentration 270 nM, RXRa partner concentration 90 nM)
# Outline: as §1
# [4] = tested on: PPARg DBDmut IVT, anti-PPARg (DBD mutation: PPARg1 K132A/R137A, NR concentration 270 nM)
# Outline: as §1
# [5] = tested on: PPARg homodimer (NR concentration 180 nM)
# Outline: as §1
# [6] = tested on: PXR:RXRa (NR concentration 270 nM, RXRa partner concentration 90 nM)
# Outline: as §1
# [7] = tested on: PXR homodimer (NR concentration 270 nM)
# Outline: as §1
# [8] = tested on: RARa:RXR (NR concentration 270 nM, RXRa partner concentration 90 nM)
# Outline: as §1
# [9] = tested on: RARa homodimer (NR concentration 270 nM)
# Outline: as §1
# [10] = tested on: RARb:RXRa (NR concentration 270 nM, RXRa partner concentration 90 nM)
# Outline: as §1
Sequence,PBM binding z-score [1],PBM binding z-score [2],PBM binding z-score [3],PBM binding z-score [4],PBM binding z-score [5],PBM binding z-score [6],PBM binding z-score [7],PBM binding z-score [8],PBM binding z-score [9],PBM binding z-score [10]
TTACCAAGGTGATAGGTCGTTGATGCACGCCTTG,1.07,2.82,0.428,0.413,1.26,0.611,-0.14,1.36,-0.163,1.07
TCATATAGGTAAACAGGTGAAAATCCGTAAGTTA,4.38,4.3,1.27,0.925,1.28,1.18,0.297,1.4,1.83,0.846
TCTTGTAGATCCATAGAGGTTAAGAAAGTGCGCT,1.15,0.128,1.1,0.975,0.227,2.66,0.0814,1.35,0.858,0.837
CGTCAAAGTTCAACTTAGGTAACGTAAAGCACGC,-0.00853,2.1,0.537,0.683,4.03,5.5,4.07,4.61,2.1,5.38
GGAACGTGGGCATTCGAGTTGATAGCATGGCGAT,-0.654,-0.803,-0.387,-0.8,-0.877,-0.129,-0.516,-0.333,-0.773,-0.433
ACAGACAGGTGATGAAGGTAACTCCGGCTATCAT,0.0958,0.462,0.468,0.294,-0.227,0.0944,-0.1,0.357,0.0561,0.429
GCTAGGAGGACAAGGTCAGAGCTTTGTCCGTAGA,1.13,1.17,-0.92,-1.52,0.32,1.57,-0.305,1.89,-1.07,3.41
CGAACTAGGTCACGAAAGGTCAAAGTCGAATGAC,8.45,8.7,0.767,1.32,5.63,7.14,3.35,7.72,2.82,5.68
CCTCGGAGGACAGAAGGTCGGAGCTGTCCGCTTT,-0.473,-0.963,-1.7,-2.08,0.00885,-0.282,-0.764,-0.413,-0.449,1.12
CTCGAAAGGTCGTACTCAGGTGAGTATACCAAAC,1.03,1.95,0.751,1.1,2.32,3.69,0.0401,4.62,0.162,3.75
TCGGGTAGGTTAGGGGCATTCAGAATGGCGTCGA,1.55,1.36,0.266,0.468,1.38,1.67,1.27,1.32,0.423,1.74
CCTGCTGGGCCAAAGGTCATTGATTCCAATGCTC,1.56,4.42,-0.0348,0.037,3.9,5.43,1.15,6.18,0.602,4.63
ACTAGCAGGACAAGTTTGGGTCACTCAAACAAAG,0.129,0.867,0.113,-0.22,0.596,0.911,-0.116,1.47,-0.279,1.7
ATACCAAGGTGATCGCGAGGTCGTTGATACTAAC,0.441,1.35,0.0109,0.101,0.588,3.17,1.13,1.84,-0.462,1.24
ATACCAAGGTGATCGTGATGTCGTTGATACTAAC,0.486,0.996,0.919,1.1,0.247,-0.038,0.104,0.057,0.517,0.325
TCCCGGAGGACACGAAAGGTCAGAGCTCGACATC,1.58,1.17,-0.696,-0.402,2.86,3.87,0.5,4.24,1.11,4.25
ACAGACAGATGAGTGAAGGTAACTCAGCTGGACG,-0.101,0.00181,0.781,0.138,0.692,-0.0478,0.186,0.101,0.524,-0.14
CCGACTGGGGCAAGGTAACCATAACGCACAGCCA,2.79,2.75,0.115,-0.601,0.0706,-0.546,-0.376,0.0797,0.0514,0.619
GCTATTAGTTGAAAGGGCCACCGAATGATTCTCG,0.635,-0.116,0.0939,-0.248,0.586,-0.34,-0.184,-0.0438,0.309,1.02
CGAACTAGGTAAGAACAGGACAGTGAAGGATGAT,3.73,2.52,0.465,0.0684,0.00147,-0.257,-0.137,-0.362,-0.184,-0.143
ATATGTAGGTTAGCGGGTCATTCAGTTTGCGCAT,7.62,7.02,2.14,1.79,2.58,3.07,5.07,2.89,1.16,2.31
ACTCCGAGGACAAAGGTCAGAGCTACGCCAGTGA,1.44,4.05,0.71,-0.0719,6.93,4.53,0.63,5.82,2.61,4.58
